Results as given in PubChem BioAssay AID588800 (Johns Hopkins Ion Channel Center, 2011).
Active and inactive are the calls of the source.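 Rule for the calls: active = peak inhibition of the KCNQ2 potassium channel above 30% at some tested dose, plus a fitted dose response curve; inactive = no inhibition at any dose, or no curve.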

Molecular target: Potassium voltage-gated channel subfamily KQT member 2 (Rattus norvegicus) (UniProt O88943)
Experiment: blockade of KCNQ2 thallium flux – cell-based, FluxOR thallium flux, CRC set 2, selectivity assay for KCNK9 inhibitor project, SAR follow-up (AID 588800)
Conditions: KCNQ2-expressing cells; series mostly up to 30 µM

Potassium voltage-gated channel subfamily KQT member 2 (Rattus norvegicus), sequence (O88943 whole entry, looked up): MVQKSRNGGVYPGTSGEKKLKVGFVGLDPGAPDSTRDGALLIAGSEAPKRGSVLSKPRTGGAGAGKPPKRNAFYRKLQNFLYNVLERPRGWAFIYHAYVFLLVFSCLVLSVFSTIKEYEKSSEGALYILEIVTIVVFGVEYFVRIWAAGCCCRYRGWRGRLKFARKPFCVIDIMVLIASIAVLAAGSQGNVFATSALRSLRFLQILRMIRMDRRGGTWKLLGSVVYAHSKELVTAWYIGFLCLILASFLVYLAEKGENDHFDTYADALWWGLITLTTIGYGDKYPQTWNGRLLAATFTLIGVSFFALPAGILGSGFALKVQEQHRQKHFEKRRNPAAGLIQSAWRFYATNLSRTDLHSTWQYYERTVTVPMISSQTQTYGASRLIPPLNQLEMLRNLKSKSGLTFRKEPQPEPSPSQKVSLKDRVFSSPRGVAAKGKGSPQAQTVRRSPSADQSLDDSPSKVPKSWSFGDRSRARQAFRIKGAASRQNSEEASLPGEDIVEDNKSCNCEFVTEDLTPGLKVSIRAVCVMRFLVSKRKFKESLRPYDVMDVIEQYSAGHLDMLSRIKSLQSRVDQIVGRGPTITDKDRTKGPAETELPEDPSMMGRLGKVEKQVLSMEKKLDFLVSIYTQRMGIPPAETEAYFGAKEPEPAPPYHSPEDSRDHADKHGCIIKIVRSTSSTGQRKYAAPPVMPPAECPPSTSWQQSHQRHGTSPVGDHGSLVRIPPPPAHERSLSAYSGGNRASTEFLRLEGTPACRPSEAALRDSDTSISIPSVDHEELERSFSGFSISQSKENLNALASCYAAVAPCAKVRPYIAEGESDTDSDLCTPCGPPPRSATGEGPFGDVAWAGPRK

outcome, inactive:
O=C(Nc1cccc(NC(=O)c2ccncc2)c1)c1ccccc1
CCOc1ccccc1NC(=O)c1cccc(NC(=O)c2ccccc2C(F)(F)F)c1
Cc1cccc(C(=O)Nc2cccc(NC(=O)c3ccccc3OC(F)(F)F)c2)c1
Cc1ccccc1-c1n[nH]c(=S)n1C(C)C1CC2CCC1C2 (stereo not given)
CCOc1ccccc1NC(=O)c1cccc(NC(=O)c2ccccc2C)c1
CCOc1ccccc1NC(=O)c1cccc(NC(=O)c2ccccc2Cl)c1
Cc1cccc(C(=O)Nc2cccc(NC(=O)c3cccc(C(F)(F)F)c3)c2)c1
CCOc1ccccc1NC(=O)c1cccc(NC(=O)c2cccc(Cl)c2)c1
CCOc1ccccc1NC(=O)c1cccc(NC(=O)c2ccccc2OC(F)(F)F)c1
CC(C1CC2CCC1C2)n1c(-c2ccco2)n[nH]c1=S (stereo not given)
COc1ccccc1C(=O)Nc1cccc(NC(=O)c2cccc(C)c2)c1
CCOc1ccccc1NC(=O)c1cccc(NC(=O)C2CCCO2)c1 (stereo not given)
CC(C)(C)c1ccc(C(=O)Nc2cccc(NC(=O)c3ccccc3)c2)cc1
COc1cccc(C(=O)Nc2cccc(NC(=O)c3cccc(C)c3)c2)c1
Cc1cccc(C(=O)Nc2cccc(NC(=O)c3ccc(Cl)cc3)c2)c1
Cc1cccc(C(=O)Nc2cccc(NC(=O)c3cccc(C)c3)c2)c1
O=C(Nc1cccc(NC(=O)c2ccccc2)c1)c1ccccc1
COc1ccc(-c2n[nH]c(=S)n2C(C)C2CC3CCC2C3)cc1 (stereo not given)
O=C(Nc1cccc(NC(=O)c2ccc(C(F)(F)F)cc2)c1)c1ccccc1
CCOc1ccccc1NC(=O)c1cccc(NC(=O)c2ccccc2OC)c1
O=C(Nc1cccc(NC(=O)c2ccco2)c1)c1ccccc1
O=C(Nc1cccc(NC(=O)c2ccc(F)cc2)c1)c1ccccc1
CC(C1CC2CCC1C2)n1c(-c2ccoc2)n[nH]c1=S (stereo not given)
CC(C1CC2CCC1C2)n1c(C2CCOC2)n[nH]c1=S (stereo not given)
O=C(Nc1cccc(NC(=O)c2cccnc2)c1)c1ccccc1
CCOc1ccccc1NC(=O)c1cccc(NC(=O)c2ccc(C)cc2)c1
CCOc1ccccc1NC(=O)c1cccc(NC(=O)c2ccc(C(F)(F)F)cc2)c1
O=C(Nc1cccc(NC(=O)c2cccc(F)c2)c1)c1ccccc1
COc1ccc(C(=O)Nc2cccc(NC(=O)c3ccccc3)c2)cc1
O=C(Nc1ccccc1Cl)c1cccc(NC(=O)C2CCCC2)c1
COc1ccccc1NC(=O)c1cccc(NC(=O)c2ccccc2)c1
O=C(Nc1cccc(NC(=O)c2ccc(Cl)cc2)c1)c1ccccc1
COc1ccccc1C(=O)Nc1cccc(NC(=O)c2ccccc2OC(F)(F)F)c1
CC(C1CC2CCC1C2)n1c(-c2ccc(Cl)cc2)n[nH]c1=S (stereo not given)
CN(C)c1ccc(C(=O)Nc2cccc(NC(=O)c3ccccc3)c2)cc1
